# Assay results as given in PubChem BioAssay (EPA / NIEHS).
# Values joined by “and” are separate entries in the source; they are usually repeats but may differ in a detail not shown here. Equal values may be shown once. The source holds several records for some structures; these can differ, active in one and inactive in another. Active and inactive are the calls of the source. How the source made its calls: active means hit-call score of the fitted dose curve at least 0.9, where 1 is the maximum; inactive means score below 0.9.
# What was measured:
# [1] = biological target: CCAAT/enhancer-binding protein beta (Homo sapiens) (UniProt P17676); assay: ATG_C_EBP_CIS: Attagene CIS-FACTORIAL HepG2 Assay for human CCAAT/Enhancer Binding Protein (C/EBP) beta (AID 2282927); conditions: HepG2 Attagene cis-factorial transcription factor reporter; actives raise or lower the signal
# Procedure, shortened: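 Endogenous transcription factor activity in human liver HepG2 cells is inferred from induction of a CEBPB-linked reporter mRNA. Exposure lasts 24 h; activity is fitted in both directions relative to DMSO.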
# [2] = ATG_CMV_CIS: Attagene CIS-FACTORIAL HepG2 Assay for human CMV (Internal Marker) (AID 2282928); conditions: HepG2 CMV promoter reporter, transcription factor profiling; actives raise or lower the signal;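 further: endpoint acts as a background internal control marker rather than a target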
# Procedure, shortened: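 Bidirectional fits against DMSO are applied to reporter mRNA, read by RT-PCR with capillary electrophoresis, from HepG2 cells exposed 24 h. The endpoint serves as an internal CMV background marker within the cis-factorial reporter panel.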
# [3] = ATG_DR4_LXR_CIS: Attagene CIS-FACTORIAL HepG2 Assay for human Liver X Receptor (LXR), DR4 submotif (AID 2282929); conditions: HepG2 Attagene DR4 cis-reporter, mRNA transcription; actives raise or lower the signal
# Procedure, shortened: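 After transient transfection with multiplexed cis-promoter reporter units, HepG2 cells received test chemicals for 24 h. Reporter mRNA induction, detected by fluorescence after RT-PCR and capillary electrophoresis, was scored relative to DMSO.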
# [4] = biological target: Aryl hydrocarbon receptor (Homo sapiens) (UniProt P35869); assay: ATG_Ahr_CIS: Attagene CIS-FACTORIAL HepG2 Assay for human Aryl Hydrocarbon Receptor (Ahr) (AID 2282930); conditions: HepG2 AhR cis-factorial reporter transcription; actives raise or lower the signal
# Procedure, shortened: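 Transient MRTU transfection of HepG2 → 24 h compound exposure → total RNA, oligo(dT) RT → PCR, 6-FAM extension, HpaI cut → CE fluorescence. DMSO = baseline; bidirectional curve fit.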
# [5] = ATG_AP_1_CIS: Attagene CIS-FACTORIAL HepG2 Assay for human Activator Protein 1 (AP-1) (AID 2282931); conditions: HepG2 Attagene cis-factorial AP-1 reporter mRNA; actives raise or lower the signal
# Procedure, shortened: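 After 24 h incubation with test chemical, RNA from transfected HepG2 cells was reverse-transcribed, amplified, fluorescently labelled and digested before capillary electrophoresis. Reporters were driven by cis-regulatory promoters; activity fitted bidirectionally versus DMSO.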
# [6] = ATG_AP_2_CIS: Attagene CIS-FACTORIAL HepG2 Assay for human Activator Protein 2 (AP-2) (AID 2282932); conditions: HepG2 AP-2 cis-reporter, Attagene transcription factor profiling; actives raise or lower the signal
# Procedure, shortened: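 Transiently transfected HepG2 cells are exposed to chemical for 24 h. Reporter transcripts are then measured as fluorescence following RT-PCR and capillary separation, and gain- or loss-of-signal is fitted relative to DMSO.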
# [7] = ATG_BRE_CIS: Attagene CIS-FACTORIAL HepG2 Assay for human Bone Morphogenetic Protein (BMP) Response Element (BRE) (AID 2282933); conditions: HepG2 BMP response element reporter, Attagene transcription factor profiling; actives raise or lower the signal
# Procedure, shortened: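 Fluorescence-labelled reporter cDNA fragments, separated by capillary electrophoresis, gave the signal for this component of a 52-readout multiplex. HepG2 cells were transfected, exposed to chemicals for 24 h, and compared with DMSO using bidirectional fitting.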
# [8] = biological target: Retinoic acid receptor alpha (Homo sapiens) (UniProt P10276); assay: ATG_DR5_RAR_CIS: Attagene CIS-FACTORIAL HepG2 Assay for human Retinoic Acid Receptor Alpha (RARE), DR5 submotif (AID 2282934); conditions: HepG2 Attagene cis-factorial RARE DR5 reporter, mRNA; actives raise or lower the signal;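 on AC50: reporter responds to endogenous RAR alpha beta and gamma in HepG2 not RARA alone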
# Procedure, shortened: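 Transient MRTU transfection of HepG2; 24 h compound treatment; TriZol RNA, oligo(dT) RT, PCR, FAM labelling, capillary electrophoresis. Bidirectional fit vs DMSO. Endogenous TF activity at DR5 RARE.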
# [9] = biological target: Transcription factor E2F1 (Homo sapiens) (UniProt Q01094); assay: ATG_E2F_CIS: Attagene CIS-FACTORIAL HepG2 Assay for human E2F Transcription Factor 1 (AID 2282935); conditions: HepG2 Attagene cis-reporter, E2F reporter RNA transcripts; actives raise or lower the signal
# Procedure, shortened: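 Fluorescent RT-PCR products, digested with HpaI for 2 h at 37 C, are separated by capillary electrophoresis. Source RNA comes from transfected HepG2 cultures treated for 24 h.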
# [10] = ATG_E_Box_CIS: Attagene CIS-FACTORIAL HepG2 Assay for human Enhancer Box (E-box) (AID 2282936); conditions: HepG2 E-box cis-reporter transcription, actives raise or lower the signal
# Procedure, shortened: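 Fluorescent reporter fragments separated by capillary electrophoresis gave the signal; mRNA came from HepG2 cells transfected with cis-element reporters and treated 24 h. Curves fitted bidirectionally relative to DMSO controls.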
# Sequence of CCAAT/enhancer-binding protein beta (Homo sapiens) (P17676 whole entry, looked up): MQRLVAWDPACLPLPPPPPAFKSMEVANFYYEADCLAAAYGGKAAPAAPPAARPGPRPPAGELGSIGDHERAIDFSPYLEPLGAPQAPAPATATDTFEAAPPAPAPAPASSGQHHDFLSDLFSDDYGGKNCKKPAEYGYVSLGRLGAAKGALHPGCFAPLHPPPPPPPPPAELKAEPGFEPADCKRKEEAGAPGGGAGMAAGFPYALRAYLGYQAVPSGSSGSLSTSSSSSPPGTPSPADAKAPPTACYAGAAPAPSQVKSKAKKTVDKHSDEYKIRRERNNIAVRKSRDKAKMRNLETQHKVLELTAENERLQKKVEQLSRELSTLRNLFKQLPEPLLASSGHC
# Sequence of Transcription factor E2F1 (Homo sapiens) (Q01094 whole entry, looked up): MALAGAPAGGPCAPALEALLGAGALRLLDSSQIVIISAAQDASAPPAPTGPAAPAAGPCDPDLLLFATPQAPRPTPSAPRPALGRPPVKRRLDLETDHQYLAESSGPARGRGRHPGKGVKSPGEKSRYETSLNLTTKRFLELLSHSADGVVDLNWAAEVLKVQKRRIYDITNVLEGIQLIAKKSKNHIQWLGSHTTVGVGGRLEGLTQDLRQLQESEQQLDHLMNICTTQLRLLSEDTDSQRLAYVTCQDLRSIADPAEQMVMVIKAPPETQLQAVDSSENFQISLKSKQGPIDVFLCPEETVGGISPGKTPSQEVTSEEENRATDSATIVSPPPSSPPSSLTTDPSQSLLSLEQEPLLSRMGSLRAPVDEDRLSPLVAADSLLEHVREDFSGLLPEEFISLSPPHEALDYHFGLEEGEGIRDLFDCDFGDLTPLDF
# Sequence of Retinoic acid receptor alpha (Homo sapiens) (P10276 whole entry, looked up): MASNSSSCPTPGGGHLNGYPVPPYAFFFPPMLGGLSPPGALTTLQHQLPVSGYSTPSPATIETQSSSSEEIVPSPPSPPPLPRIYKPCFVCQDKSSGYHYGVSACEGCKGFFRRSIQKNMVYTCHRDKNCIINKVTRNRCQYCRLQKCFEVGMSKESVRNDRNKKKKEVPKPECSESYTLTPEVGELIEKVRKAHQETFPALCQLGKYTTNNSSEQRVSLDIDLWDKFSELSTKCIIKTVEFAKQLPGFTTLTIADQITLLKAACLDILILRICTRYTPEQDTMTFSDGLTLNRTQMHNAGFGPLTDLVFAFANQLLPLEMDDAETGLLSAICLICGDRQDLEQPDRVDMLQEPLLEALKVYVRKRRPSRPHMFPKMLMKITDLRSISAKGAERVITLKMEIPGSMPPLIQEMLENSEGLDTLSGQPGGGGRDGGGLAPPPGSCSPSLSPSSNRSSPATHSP
# Sequence of Aryl hydrocarbon receptor (Homo sapiens) (P35869 whole entry, looked up): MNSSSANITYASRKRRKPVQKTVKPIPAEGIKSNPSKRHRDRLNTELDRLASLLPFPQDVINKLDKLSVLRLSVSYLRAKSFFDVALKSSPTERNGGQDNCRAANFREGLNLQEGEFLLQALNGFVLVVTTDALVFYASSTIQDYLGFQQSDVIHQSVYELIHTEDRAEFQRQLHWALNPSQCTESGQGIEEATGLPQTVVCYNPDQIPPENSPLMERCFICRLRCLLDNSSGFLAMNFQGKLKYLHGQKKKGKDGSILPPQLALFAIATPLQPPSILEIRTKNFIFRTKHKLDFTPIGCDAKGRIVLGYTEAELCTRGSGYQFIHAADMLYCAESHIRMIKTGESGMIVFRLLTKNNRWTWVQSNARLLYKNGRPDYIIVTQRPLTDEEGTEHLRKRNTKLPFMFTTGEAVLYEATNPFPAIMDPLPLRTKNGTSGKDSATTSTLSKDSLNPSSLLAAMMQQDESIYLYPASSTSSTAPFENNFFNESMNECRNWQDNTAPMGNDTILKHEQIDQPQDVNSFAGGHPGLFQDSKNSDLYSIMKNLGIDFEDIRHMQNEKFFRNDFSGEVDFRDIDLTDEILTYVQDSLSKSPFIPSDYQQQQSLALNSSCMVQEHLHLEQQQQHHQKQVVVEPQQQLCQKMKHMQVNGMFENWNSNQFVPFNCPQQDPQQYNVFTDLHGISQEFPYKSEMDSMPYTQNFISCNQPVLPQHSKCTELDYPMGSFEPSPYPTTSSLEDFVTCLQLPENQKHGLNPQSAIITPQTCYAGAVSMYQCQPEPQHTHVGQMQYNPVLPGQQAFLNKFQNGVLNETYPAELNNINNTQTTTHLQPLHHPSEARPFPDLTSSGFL
SMILES,outcome [1],outcome [2],outcome [3],outcome [4],outcome [5],outcome [6],outcome [7],outcome [8],outcome [9],outcome [10],AC50 [2],AC50 [3],AC50 [5],AC50 [9],AC50 [1],AC50 [6],AC50 [7],AC50 [10],AC50 [8]
COC(=O)c1ccc(CNS(C)(=O)=O)cc1S(=O)(=O)NC(=O)Nc1nc(OC)cc(OC)n1,inactive,inactive,inactive,inactive,inactive,inactive,inactive,inactive,inactive,inactive,–,–,–,–,–,–,–,–,–
CCCCOCCOCCOCc1cc2c(cc1CCC)OCO2,inactive,–,–,inactive,–,inactive,inactive,inactive,–,inactive,24.3 µM (active),89.8 µM (active),50 µM (active),58.4 µM (active),–,–,–,–,–
C#CCOC(=O)[C@@H](C)Oc1ccc(Oc2ncc(Cl)cc2F)cc1,inactive,inactive,inactive,inactive,inactive,inactive,inactive,inactive,inactive,inactive,–,–,–,–,–,–,–,–,–
c1ccc2[nH]c(-c3cscn3)nc2c1,inactive,inactive,inactive,–,inactive,inactive,inactive,inactive,inactive,inactive,–,32.1 µM (active),–,–,–,–,–,–,–
CC(C)(c1ccc(O)cc1)c1ccc(O)cc1,inactive,inactive,inactive,–,inactive,inactive,inactive,inactive,inactive,inactive,50 µM (active) [middle of 6 runs],–,–,–,33.4 µM (active),121 µM (active) and 148 µM (active) and 101 µM (active),155 µM (active),–,–
S=C(S)NCCNC(=S)S.[Mn+2].[S-]C([S-])=NCCN=C([S-])[S-].[Zn+2],inactive,inactive,inactive,–,inactive,inactive,inactive,–,inactive,inactive,231 nM (active) and 1.21 µM (active) and 343 nM (active),8.2 µM (active) and 50 µM (active) and 67.7 µM (active),20.7 µM (active) [middle of 4 runs],–,–,4.93 µM (active),–,–,–
OB(O)O,inactive,inactive,inactive,inactive,inactive,inactive,inactive,inactive,inactive,inactive,–,–,–,–,–,–,–,–,–
CC1(C)C(C=C(Cl)Cl)C1C(=O)OCc1cccc(Oc2ccccc2)c1 (stereo not drawn),inactive,inactive,–,inactive,inactive,inactive,inactive,–,inactive,inactive,–,29.9 µM (active),–,–,–,–,–,–,–
CCOC(=O)c1ccc(O)cc1,inactive,inactive,inactive,inactive,inactive,inactive,inactive,inactive,inactive,inactive,–,–,–,–,100 µM (active),–,166 µM (active),167 µM (active),–
Oc1ccc(C(c2ccc(O)cc2)C(Cl)(Cl)Cl)cc1,inactive,inactive,inactive,inactive,inactive,inactive,inactive,–,inactive,inactive,–,–,–,–,–,–,–,–,–
COc1c(Cl)ccc(Cl)c1C(=O)O,inactive,inactive,inactive,inactive,inactive,inactive,inactive,inactive,inactive,inactive,–,–,–,–,–,–,–,–,–
CN(C)C(=O)Nc1ccc(Cl)c(Cl)c1,inactive,inactive,inactive,–,inactive,inactive,inactive,inactive,inactive,inactive,79.1 µM (active),–,27.7 µM (active),–,–,–,22.2 µM (active),–,–
CCCCOC(=O)C(C)Oc1ccc(Oc2ccc(C(F)(F)F)cn2)cc1 (stereo not drawn),inactive,inactive,inactive,inactive,inactive,inactive,inactive,inactive,inactive,inactive,–,–,–,–,–,–,–,–,–
COC(=O)c1c(Cl)nn(C)c1S(=O)(=O)NC(=O)Nc1nc(OC)cc(OC)n1,–,inactive,inactive,inactive,inactive,inactive,inactive,inactive,inactive,inactive,–,–,–,–,4.06 µM (active),–,–,–,–
CC(=O)[C@H]1CC[C@H]2[C@@H]3CCC4=CC(=O)CC[C@]4(C)[C@H]3CC[C@]12C,inactive,inactive,inactive,–,inactive,inactive,–,inactive,inactive,–,160 µM (active),8.67 µM (active),33.4 µM (active) and 170 µM (active),68.4 µM (active),115 µM (active),–,33.4 µM (active) and 24.3 µM (active) and 33.7 µM (active),–,–
CC(=O)S[C@@H]1CC2=CC(=O)CC[C@]2(C)[C@H]2CC[C@@]3(C)[C@@H](CC[C@@]34CCC(=O)O4)[C@H]12,inactive,inactive,inactive,–,inactive,inactive,inactive,–,inactive,inactive,26.1 µM (active) and 3.77 µM (active) and 12.1 µM (active),10.6 µM (active) and 12.5 µM (active) and 11.8 µM (active),–,–,–,–,70.9 µM (active) and 152 µM (active),7.33 µM (active) and 26.6 µM (active) and 18.4 µM (active),–
COC(=O)c1cccc(C)c1S(=O)(=O)NC(=O)Nc1nc(OCC(F)(F)F)nc(N(C)C)n1,inactive,inactive,inactive,–,inactive,inactive,inactive,inactive,inactive,inactive,–,–,–,–,–,–,–,–,–

SMILES,outcome [1],outcome [2],outcome [3],outcome [4],outcome [5],outcome [6],outcome [7],outcome [8],outcome [9],outcome [10],AC50 [2],AC50 [3],AC50 [5],AC50 [9],AC50 [1],AC50 [6],AC50 [7],AC50 [10],AC50 [8]
CSC(=O)c1cccc2nnsc12,inactive,inactive,inactive,–,inactive,inactive,inactive,inactive,inactive,inactive,–,–,–,–,–,–,–,–,–
CCOC(=O)C(C)Oc1ccc(Oc2nc3ccc(Cl)cc3o2)cc1 (stereo not drawn),inactive,inactive,inactive,inactive,inactive,inactive,inactive,inactive,inactive,inactive,–,–,–,–,–,–,–,–,–
c1ccc(Nc2ccccc2)cc1,inactive,inactive,inactive,inactive,inactive,inactive,inactive,inactive,inactive,inactive,–,–,–,–,–,–,16.6 µM (active),–,–
CCCCC(CC)CN1C(=O)C2C3C=CC(C3)C2C1=O (stereo not drawn),inactive,inactive,–,inactive,–,inactive,–,–,inactive,inactive,–,85.4 µM (active),69.6 µM (active),–,–,–,45.3 µM (active),–,–
C[C@]12C[C@H](O)[C@H]3[C@@H](CCC4=CC(=O)CC[C@@]43C)[C@@H]1CC[C@@H]2C(=O)CO,inactive,inactive,inactive,inactive,inactive,inactive,inactive,inactive,inactive,inactive,–,–,–,–,–,–,–,–,–
COC(=O)c1ccc(I)cc1S(=O)(=O)NC(=O)Nc1nc(C)nc(OC)n1,inactive,inactive,inactive,inactive,inactive,inactive,inactive,–,inactive,inactive,–,–,–,–,–,–,–,–,–
N#CSCSc1nc2ccccc2s1,inactive,inactive,inactive,–,inactive,inactive,inactive,inactive,inactive,inactive,2.95 µM (active),3.05 µM (active),3.02 µM (active),–,–,9.15 µM (active),3.03 µM (active),6.89 µM (active),–
O=C(O)c1ccccc1,inactive,inactive,inactive,inactive,inactive,inactive,inactive,–,inactive,inactive,–,–,–,–,–,–,–,–,–
COc1nc(C)nc(NC(=O)NS(=O)(=O)c2ccccc2OCCCl)n1,inactive,inactive,inactive,–,inactive,inactive,inactive,inactive,inactive,inactive,–,9.13 µM (active),–,–,–,–,–,–,–
CCCN(CCC)C(=O)SCC,inactive,inactive,inactive,inactive,inactive,inactive,inactive,–,inactive,inactive,–,–,–,–,–,–,–,–,–
CC(C)CCCCCCc1ccc(O)cc1,inactive,inactive,inactive,–,inactive,inactive,inactive,inactive,inactive,inactive,13.1 µM (active) and 17.4 µM (active),15.9 µM (active) and 21 µM (active) and 16.6 µM (active),17 µM (active),–,18.1 µM (active) and 15.4 µM (active),18.2 µM (active) and 17.2 µM (active),20.7 µM (active),17.6 µM (active) and 16.8 µM (active) and 15.6 µM (active),11.1 µM (active)
N[C@@H](Cc1cc(I)c(Oc2ccc(O)c(I)c2)c(I)c1)C(=O)O,inactive,inactive,inactive,–,inactive,inactive,inactive,–,inactive,inactive,–,–,22.6 µM (active),–,–,–,–,–,–
CCCOC(=O)c1ccc(C(=O)OCCC)nc1,inactive,inactive,inactive,inactive,inactive,inactive,inactive,inactive,inactive,inactive,–,–,–,–,–,–,–,–,–
S=C([S-])NCCNC(=S)[S-].[Mn+2],inactive,inactive,inactive,–,inactive,inactive,inactive,–,inactive,inactive,–,–,–,–,–,–,–,–,–
C=CCOC(Cn1ccnc1)c1ccc(Cl)cc1Cl (stereo not drawn),–,–,–,–,–,–,–,–,inactive,inactive,33 µM (active),76.1 µM (active),50 µM (active),–,12.4 µM (active),50 µM (active),33.7 µM (active),–,–
CCOC(=O)COc1cc(-n2ncc(C(F)(F)F)c(C)c2=O)c(F)cc1Cl,inactive,inactive,inactive,–,inactive,inactive,inactive,inactive,inactive,inactive,–,–,–,–,–,–,–,–,–
COCCO,inactive,inactive,inactive,–,inactive,inactive,inactive,inactive,inactive,inactive,–,–,–,–,–,–,–,–,–
